The values that follow come from the supplement of paper PMC12282887.

The experiment relates to E. coli BW25113 marRABp lux reporter. Description: promoter activity interaction Z-score (Lux/OD deviation from empty-vector control); higher = stronger promoter induction by the compound. As for the experimental part: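 E. coli BW25113 (wild type or ΔmarA/ΔsoxS/Δrob) carrying pTU175 luxCDABE promoter reporters was grown in LB in 384-well plates at 37°C with each of 94 compounds at 4 two-fold concentrations, in biological duplicates. Luminescence and OD600 were read every 30 min for 12 h and integrated as AUC over 8 h (0-8 h WT, 1-9 h mutants). Lux AUC was divided by OD AUC; the interaction score is the residual of a Huber robust fit of each promoter against the empty-vector control, then Z-transformed per promoter.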

The structures appear in SMILES notation. ± gives the standard deviation of the averaged measurements.

Turning to `C[C@H]1COc2c(N3CCN(C)CC3)c(F)cc3c(=O)c(C(=O)O)cn1c23` [Levofloxacin], the “promoter activity interaction Z-score” value came out at 0.0777 ± 0.09 (0.0045 µg/ml, genetic background: wild type); 0.886 ± 0.81 (0.0045 µg/ml, genetic background: ΔmarA); 0.457 ± 0.39 (0.0045 µg/ml, genetic background: Δrob); 0.129 ± 0.058 (0.0045 µg/ml, genetic background: ΔsoxS); 1.81 ± 0.43 (0.009 µg/ml, genetic background: wild type); 2.37 (0.009 µg/ml, genetic background: Δrob). Also, the “promoter activity interaction Z-score” value (0.009 µg/ml, genetic background: ΔsoxS) is 1.61 ± 0.18.
For the molecule `N[C@@H](C(=O)N[C@@H]1C(=O)N2C(C(=O)O)=C(Cl)CS[C@H]12)c1ccccc1` [Cefaclor], the “promoter activity interaction Z-score” value (0.11 µg/ml, genetic background: wild type) is -0.22 ± 0.046; the “promoter activity interaction Z-score” value (0.11 µg/ml, genetic background: ΔmarA) is -0.342 ± 0.017; the “promoter activity interaction Z-score” value (0.11 µg/ml, genetic background: Δrob) turned out to be 0.00564 ± 0.3; the “promoter activity interaction Z-score” value (0.11 µg/ml, genetic background: ΔsoxS) was 0.0816 ± 0.011; the “promoter activity interaction Z-score” value (0.23 µg/ml, genetic background: wild type) was 0.101 ± 0.062; the “promoter activity interaction Z-score” value (0.23 µg/ml, genetic background: ΔmarA) was -0.215 ± 0.016. The “promoter activity interaction Z-score” value is -0.0669 ± 0.059 (0.23 µg/ml, genetic background: Δrob); -0.244 ± 0.22 (0.23 µg/ml, genetic background: ΔsoxS); -0.245 ± 0.15 (0.46 µg/ml, genetic background: wild type); 0.298 ± 0.42 (0.46 µg/ml, genetic background: ΔmarA); 0.0148 ± 0.0067 (0.46 µg/ml, genetic background: Δrob); -0.145 ± 0.23 (0.46 µg/ml, genetic background: ΔsoxS).
Turning to `Nc1ccc(C(=O)O)cc1` [4-Aminobenzoic acid], the “promoter activity interaction Z-score” value is, setting by setting: (8.6 µg/ml, genetic background: wild type) 0.0884 ± 0.35; (8.6 µg/ml, genetic background: ΔmarA) 0.463 ± 0.36; (8.6 µg/ml, genetic background: Δrob) 0.185 ± 0.28; (8.6 µg/ml, genetic background: ΔsoxS) 0.0813 ± 0.12; (17.1 µg/ml, genetic background: wild type) 0.277 ± 0.097; (17.1 µg/ml, genetic background: ΔmarA) 0.444 ± 0.14. Moreover, the “promoter activity interaction Z-score” value (17.1 µg/ml, genetic background: Δrob) worked out at 0.444 ± 0.27; the “promoter activity interaction Z-score” value (17.1 µg/ml, genetic background: ΔsoxS) was -0.00694 ± 0.024; the “promoter activity interaction Z-score” value (34.3 µg/ml, genetic background: wild type) was determined as 0.29 ± 0.32; the “promoter activity interaction Z-score” value (34.3 µg/ml, genetic background: ΔmarA) was -0.226 ± 0.0094; the “promoter activity interaction Z-score” value (34.3 µg/ml, genetic background: Δrob) is -0.189 ± 0.33; the “promoter activity interaction Z-score” value (34.3 µg/ml, genetic background: ΔsoxS) came out at 0.117 ± 0.0092. Besides, the “promoter activity interaction Z-score” value by setting is: (68.6 µg/ml, genetic background: wild type) 0.174 ± 0.024; (68.6 µg/ml, genetic background: ΔmarA) 1.1 ± 0.03; (68.6 µg/ml, genetic background: Δrob) 0.919 ± 0.45; (68.6 µg/ml, genetic background: ΔsoxS) 0.753 ± 0.38.
Take `c1ccc2[nH]ccc2c1` [Indole]: the “promoter activity interaction Z-score” value was 0.304 ± 0.29 (14.6 µg/ml, genetic background: wild type); 0.3765 ± 0.00083 (14.6 µg/ml, genetic background: ΔmarA); 0.103 ± 0.22 (14.6 µg/ml, genetic background: Δrob); 0.259 ± 0.025 (14.6 µg/ml, genetic background: ΔsoxS); 0.16 ± 0.016 (29.3 µg/ml, genetic background: wild type); 0.41 ± 0.022 (29.3 µg/ml, genetic background: ΔmarA). For the same molecule, the “promoter activity interaction Z-score” value reads like this: (29.3 µg/ml, genetic background: Δrob) 0.118 ± 0.27; (29.3 µg/ml, genetic background: ΔsoxS) 0.258 ± 0.2; (58.6 µg/ml, genetic background: wild type) 0.085 ± 0.049; (58.6 µg/ml, genetic background: ΔmarA) -0.158 ± 0.041; (58.6 µg/ml, genetic background: Δrob) -0.0769 ± 0.035; (58.6 µg/ml, genetic background: ΔsoxS) -0.0326 ± 0.017. Also, the “promoter activity interaction Z-score” value is, setting by setting: (117.2 µg/ml, genetic background: wild type) 0.965 ± 0.34; (117.2 µg/ml, genetic background: ΔmarA) 0.558 ± 0.15; (117.2 µg/ml, genetic background: Δrob) 0.0948 ± 0.28; (117.2 µg/ml, genetic background: ΔsoxS) 0.629 ± 0.47.
